Measurements taken from the supplement of paper PMC12632987.
The full ranking holds about 2,300 sequences; the median of “median log2 fold change of GCK-ALFA target abundance (FLAG IP / Myc IP barcode read proportion)” is about 0.095, and the lowest 2% start at about -0.47. What follows is part of a selection rich in the lowest values, with near analogues and random picks from the rest.

B1: LC3A_17_590 (protein)
chain: SEEIREELEELLKELKELIKEAKKLGIPEAKEVEKLLKEAEKALKEGKLREAAELLREAADLLADALEEIEEELGSKASVLEMEANGLALRAEGILLKLE
B2: LC3A_17_592 (protein)
chain: SEEIKKEIEELLKELKKLIKKMKELGIPEAKEIEKLLKEAEKALKEGDLKKAAELLAKAADLAADALEEKEEELGSEASVLEMEANGLELRAIGILLKLD
B3: LC3A_28_956 (protein)
chain: SALEEALKKAIEEAKKAAEKGEPAVITIKVPGDADEEDIEKVIEALREIAEILKDVKGAAIIVDVDGKVKQEHIDKIAEEAERIEKEYPNVTVIIALDEE
B4: LC3A_3_1793 (protein)
chain: AQARIDALLAELRAAGKSDETLAAVRAAATALADRGYEEALATFIEELRELIDAPDEILLDLAEEVLRLIEEEDLDEEELTERIKELAELARNEAEIIEL
B5: LC3A_free_8_2441 (protein)
chain: SNQELVDAALKLLDELEEEIEKKAKELGLDETDIGLLLLEVGSAISEVISLSDASPEEILKATKEDLEEIIKLAEEINKELAKIVKEKAEKILKELEKLL
B6: LC3A_28_693 (protein)
chain: SAIDKQIAAARAEADAAIAAGEEATLTITVTADTTQADVDRIMAAIEEIAARMAASAKLNIIIDVEAGVPQEHLDRLADFGDALAARYPNVNIIIALDED
B7: LC3A_free_39_2214 (protein)
chain: SEEELEELIKEVAKESGLDYEYIKKKIEEIKEIAGLSLEQMKELVKAILEAVKAGADAEEILKRILALAKELKAAGKSPEEIAEALIEEAEDFRNLIPLD
B8: LC3A_free_39_2217 (protein)
chain: SMEEIEKLIKEIAEEGGIDYEYVKKKIEEIKEVAGLSDEQILELVKAILEAVKAGADAKEILERILKLAKELKEEGKSPEEIAKELLEEIEDFRNLIPLD
B9: LC3A_free_39_2288 (protein)
chain: SMEELEKAVKRLAELLDKIEGVTEEEKQTILEAAKKSLETAKAILEALETIEKDGGDVAEAAKRIAAKIKELEAAGKSLEEMTEEIIALTKDLVNLIPID
B10: LC3A_3_1447 (protein)
chain: AEELREEALELLRERGASPETIAAAEELFDALIEKGYLEAMELVLEFLKEVKDASDEFLLETFKDLLELVLTSDDSPEEMKKKIEEELSAFRSELEIEEL
B11: LC3A_3_1875 (protein)
chain: MDEKIEETIELLKEAGASEETIEKFEEVAELLKERGYEEALETLIEEVKKLAGTSDEILLDFLEEVLEVLKTKDLSEEELIEEIKRIARLALNEAEIIEL
B12: LC3A_3_1892 (protein)
chain: LEERVEETVERLKEAGASEETIELFLEAAELLLERGYYEALETLIDEVEELIDLPDEILLDFLEEVLEVLETEDLSEEELIERIKELARLAKNEGEIEEL
B13: LC3A_3_1891 (protein)
chain: LEERIERTEELLREKGASEETIELFRKVMELLKARGYEEALKTLIEEVEELADLPDEILLDFLEEVLEVLETEDLSEEELIKKIKELARLARNEGEIIEL
B14: LC3A_28_685 (protein)
chain: SKTEEDLKKALEEAEEALKKGEPTVVRINVYGDVTEEELEKVLKALEEIAKILNKIPGSAIIVDIDADVDEEFEDKIIDKAEELEKKYPNVTIIIALEER
B15: LC3A_28_1013 (protein)
chain: MSIVEETKKKIEEALKEAEKGEDAYLEVEITSEATQEEVEEVLELIEKAAKEVSKLPNVKLYVVIYDDSNQENHQLIVDAADRIEEKYPNVHVIVAYDDE
B16: LC3A_45_1937 (protein)
chain: MYLATIDLIVPRELAEEALALAEEIARELEEENDGKVEVDLETLRESYEATRDEEDVLLVVKIYAETEELALDVADRLVDRLRAALGPRVAAIISVEEVP
B17: LC3A_free_46_2420 (protein)
chain: MTLDIDIDVLAKTEETAKAVAKELTKTLEDTAKELGVKVEIKVEIEKLEDGTYYVHIDATFTGVTEEQAQQIEDKVIDKVEELEKKYPEILGSIISSELE
B18: LC3A_free_26_2152 (protein)
chain: DIFIDLVELDKAIELLEKALKLLEEDKNASEELKKLVKEALKKAEEMTLESLEEAKKLVEEALKLLEKDKSLSEEKKKELKKLLEEALKLLEKNIEIAKS
B19: LC3A_28_1030 (protein)
chain: AALKAAAAAALAEARAQFEAGEEAVVTLDVGDVPTAEAKAVVTAFLAELRALSAEYGGRKVSVVINYDGDQATLDAIIDAAEAAEAEDPNLTVIIAYADN
B20: LC3A_3_1549 (protein)
chain: MEELLEETLKRLKEAGASEEVIEAVRKALQALIDRGYEEALKEFAREVEELIGLPDEILLDFAEEVLRAIEEEDLNEEELIERIKEIATIAKNEGEIIEL
B21: LC3A_28_855 (protein)
chain: SETRKSIEEAREELEKAREAKEPAVITVTVTSDVTEEEVEEVIELIKEAAEASKEVPDLTLIIDFEGEIDPEHLNRITDAADEAIKKNPKLNVIFALDEE
B22: LC3A_147_414 (protein)
chain: TVVEIDILVKSKEAVEKIKERMKEIVKELKAKGYKVKLEIKVEEVEPGVYLVDITIEIEAETKEDAEAAANFVLDKIDEMEEELKDEILGSLISVEIEEK
B23: LC3A_127_214 (protein)
chain: EKEKLIKELLELIRKAQELLAKPDYDLEEIRKLLEEAIKVAKELLKLDERFKPVLEDLESALKLVDQMENLSPAEQEEARERVSMLLDGAEIELLSLELK
B24: LC3A_147_517 (protein)
chain: YLVEVEIDMLLKNSKELAEEIAKEIEERLKEKGYKVEVELEFEEDEDGTIFADITIKVEAETLEEAKEVANEILDIIDELLEKNKDKILGALISVSITKK
B25: LC3A_147_516 (protein)
chain: YKVTVEIDLLLKNSKELAEEMAEEIKEYLESKGYEVEVELEFEEDEDGTIFAKITITVKAETKEEAEKVANEVLEKIDELLEKYKDKILGALISVSIEEE
B26: LC3A_132_295 (protein)
chain: MEEKAEKYLKELKALIAAAKANIDDDAKVTALLKEIEAKIEEAEKELTPEEVAKVFEEVADELWALSQVFDAAGKEQLALEADGLAIEAASLALRAKEKI
B27: LC3A_45_1925 (protein)
chain: MWEATLDVLVPRELAEKAYATAKELMAELEAEHGPDLRVDWATLDESYAASKDEEDVYLEIRIYHPDEQVALDAADRLEDELNAALGGKASSIISLKKLP
B28: LC3A_free_8_2533 (protein)
chain: KREEFVNKALELLDEFEEEIRKKAKELGLDELDILDLELLIGSLKIEVVELRDKPMEEILKTIEEGLEEIIEEAKELSEELAEKVEELAEEILEELKEMM
B29: LC3A_147_503 (protein)
chain: YLLKVDIDIIVKNAEEEVKKMVEEIEEELKKKGFEVKVKINIEQLDENTTYISINIEVKAKTKEEAEEAANYIIDKFDKYLEENKDKILGALISVEIEKE

Target: MAP1LC3A, Q9H492
Assay: median log2 fold change of GCK-ALFA target abundance (FLAG IP / Myc IP barcode read proportion) (log2 ratio); each designed protein is fused to an ALFA-tag nanobody in HEK293 cells to bring the named protein to FLAG-tagged glucokinase (GCK); Myc marks an untargeted standard; higher = target protein stabilised (more abundant)
Settings: target protein: 3xFLAG-MCP-GCK-ALFA reporter; HEK293 landing pad (RPLP)
Description: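 LABEL-seq trans screen in HEK293 landing-pad cells. Each de novo designed 100-aa effector handle, binding the indicated effector (E3 ligase, DUB or autophagy protein), is fused to a constant NbALFA target handle and induced with 2 ug/mL doxycycline. A FLAG-MCP-GCK-ALFA target and a Myc-MCP standard reporter were transfected, and after 48 h circRNA barcodes were recovered by anti-FLAG and anti-Myc IP and sequenced. The value is the median across barcodes (at least 3 per design) of log2(FLAG/Myc read-proportion ratio), with the two transfection replicates pooled. Negative values mean degradation and positive values mean stabilisation of the target.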

Binder | median log2 fold change
B1 | 0.0276
B2 | -0.636
B3 | -0.0851
B4 | 0.139
B5 | 0.0457
B6 | 0.211
B7 | -0.832
B8 | -0.012
B9 | 0.326
B10 | 0.173
B11 | 0.289
B12 | -0.691
B13 | -0.0314
B14 | -0.264
B15 | -0.261
B16 | -0.359
B17 | -0.177
B18 | 0.192
B19 | -0.268
B20 | 0.258
B21 | 0.127
B22 | -0.515
B23 | 0.409
B24 | -0.778
B25 | -0.0638
B26 | 0.0471
B27 | -0.101
B28 | -0.133
B29 | -0.665
